# Screening results as filed in PubChem BioAssay.
# ALR inh – human ALR oxidase inhibition via reduced H2O2; purified ALR, DTT oxidation, H2O2 HRP-luminol luminescence; inhibition, % (concentration not given with the values); 290,000 tested, 3.8% active; AID 485317;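 active = mean replicate inhibition above about 79%, with every replicate also reaching it, limit read from the data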
# Target sequence (P55789 whole entry, looked up): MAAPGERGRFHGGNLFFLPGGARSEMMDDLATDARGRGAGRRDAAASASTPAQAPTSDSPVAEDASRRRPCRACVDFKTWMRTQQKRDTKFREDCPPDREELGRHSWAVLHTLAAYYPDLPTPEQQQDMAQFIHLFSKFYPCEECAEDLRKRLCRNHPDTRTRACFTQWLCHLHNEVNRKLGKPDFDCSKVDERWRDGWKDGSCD
# PfM18AAP inh – PfM18AAP enzyme inhibition | AID 1822 | inhibition, % at 7.35 µM | 290,000 tested, 1.2% active | recombinant PfM18AAP, H-Glu-NHMec fluorogenic cleavage;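 active = inhibition above the campaign mean inhibition over all tested compounds plus 3 SD, cut at about 28% in these data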
# SUMO Mot1 rescue – inhibitors of SUMOylation pathway: yeast Mot1-301 growth rescue; S. cerevisiae Mot1-301 growth rescue, ATP luminescence, 38.5C; percent above DMSO median, 100 means doubled; growth rescue, % at 18.8 µM; 320,000 tested, 1% active;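 active = every valid replicate shows activation above 250% relative to neutral control wells; inactive = the rest, any valid replicate at or below 250%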
# HIF act – HIF pathway transcriptional activation; activation, % at 7.5 µM (by protocol); U2OS HRE-luciferase reporter, luminescence; normalized: DMSO 0%, desferrioxamine 100%; 300,000 tested, 0.32% active;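 active = mean activation of at least 10% of the iron chelator positive control signal, with at least half of replicates also reaching 10%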
# Numbers stand for hits; i = inactive; nt = not tested or not shown; + = active, no number. Shown are actives, neighbours in structure and some others; about 5.3% of the full set was active somewhere.
SMILES,ALR inh,PfM18AAP inh,SUMO Mot1 rescue,HIF act
COc1ccc(NC2CCCN(C(=O)CCC3=NNC(=O)CC3)C2)cc1 (centres undefined),87.4,i,i,i
CCCNC(=S)Nc1ccccc1,89.6,i,i,i
CCc1ccc([C@@H]2CC=C(C(=O)O)[C@H](c3ccc(C(C)(C)C)cc3)N2S(=O)(=O)c2ccc(C)cc2)cc1,nt,nt,i,nt
COc1ccc(NC2CCCN(C(=O)C3(C)CCCCC3)C2)cc1 (centres undefined),97.3,i,i,i
O=C(COC(=O)C1CC(O)CN1S(=O)(=O)c1ccccc1[N+](=O)[O-])c1ccc[nH]1 (centres undefined),i,nt,i,nt
NC(N)=NCC(O)CN(c1ccccc1)c1ccccc1 (centres undefined),99,i,i,i
CCN(c1ccccc1)C1(O)C(=O)c2ccccc2C1=O,95,i,i,i
Cc1ccc(Nc2nc(-c3ccc(S(=O)(=O)N4CCOCC4)cc3)cs2)cc1Cl,nt,i,i,i
COc1ccc(C)cc1NC(=O)c1nn(-c2ccccc2)cc1OC,i,i,i,i
COc1ccccc1CN1C(=O)c2ccccc2C1C(=O)NC1CCC(C)CC1 (centres undefined),82,i,i,i
NNC(=O)c1sc(-c2ccccc2)cc1N,i,i,i,i
CNCC(O)COc1ccccc1 (centres undefined),i,i,i,i
COC(=O)c1[nH]c2ccc(C)cc2c1NC(=O)NC1CCCCC1,i,i,i,i
O=C(Nc1nccs1)c1nc(-c2ccccc2)n(-c2ccccc2)n1,nt,i,314.0,i
COc1ccccc1NC(=S)N1CC(C)OC(C)C1 (centres undefined),i,i,i,i
O=C(CC(Nc1cccc(Cl)c1Cl)C(=O)O)c1ccccc1 (centres undefined),i,i,i,i
CCCc1c(O)nc(SCC(=O)N2CCCCC2)[nH]c1=O,88,i,i,i
COc1ccc2[nH]c3c(N4CCN(Cc5ccc6c(c5)OCO6)CC4)ncnc3c2c1,97.4,i,i,i
CCOc1ccc(CCNC(=O)Cn2nc(C)n3cccc3c2=O)cc1OCC,i,i,i,i
C=CCNCCOCCOc1ccc(C)cc1Br,i,i,i,i
Cc1ccc2nc(Cl)c(/C=N/NC(=O)[C@H]3C[C@@H]3c3ccccc3)cc2c1,i,i,i,i
Cc1cccc(N2CCN(C(=S)c3ccc([N+](=O)[O-])cc3)CC2)c1,i,30,i,i
O=c1c2cc3c(cc2[nH]c(=S)n1C1CCN(Cc2ccccc2)CC1)OCO3,93,i,i,i
CC(=O)Nc1cccc(NC(=O)CSc2nn3c(=O)c(C)nnc3s2)c1,98.2,nt,i,i
CC(Sc1nncn1C)C(=O)Nc1ccc(N2CCCCC2)cc1 (centres undefined),92,nt,i,nt
SMILES,ALR inh,PfM18AAP inh,SUMO Mot1 rescue,HIF act
CCOc1ccc(NC(=O)CSc2ncn[nH]2)cc1,i,i,i,i
O=C(c1ccc(Cl)cc1)N1CCN(c2cccc3[nH]ccc23)CC1,97,i,i,i
O=S(=O)(/N=C(/c1ccccc1)N1CCOCC1)c1ccc(F)cc1,i,i,i,i
O=C(CO/N=C/c1cccc([N+](=O)[O-])c1)NC1CCCCC1,i,i,i,i
CCC(O)c1nc2ccccc2n1CCc1ccccc1 (centres undefined),i,i,i,i
C=CCNC(=O)c1ccc2c(c1)S(=O)(=O)c1ccccc1C2=O,i,nt,i,i
COc1ccc(CCC(C)N2CCC(CO)(Cc3ccccc3)CC2)cc1 (centres undefined),i,i,i,i
COCC(C)OC(=O)/C(C#N)=C\c1coc2ccc(C)cc2c1=O (centres undefined),96.3,i,i,nt
COc1ccc(CCNC(=O)CSc2nnc(-c3ccccc3)o2)cc1OC,i,nt,i,i
O=C(O)C1C(c2ccccc2)C(C(=O)Oc2ccc(O)cc2)C1c1ccccc1 (centres undefined),94,i,i,i
O=C(C[n+]1ccc(-c2ccccc2)cc1)Nc1ccc([N+](=O)[O-])cc1,i,i,i,i
CCOC(=O)CSc1ccc(-c2nc3cc(C)c(C)cc3[nH]2)cn1,i,i,i,i
COc1ccccc1CNC(=O)CCN=C1NS(=O)(=O)c2ccccc21,i,nt,i,nt
O=C(CSc1ncnc2ccccc12)c1ccco1,99,i,i,i
O=C1CC(Nc2ccc(N3CCOCC3)cc2)C(=O)N1C1CCCCC1 (centres undefined),99.5,i,i,i
CCOc1ccc(CNC(=O)CCSCc2ccccc2F)cc1OC,nt,i,i,i
O=[N+]([O-])c1ccc(CSC2=NCCS2)cc1,98.7,i,i,i
O=C(NNC(=S)NC(=O)c1ccccc1)c1ccc([N+](=O)[O-])cc1,99,i,i,i
CCOC(=O)N1CCN(c2c(NCCCN(C)c3ccccc3)c(=O)c2=O)CC1,99,i,i,i
COCCNC(=O)C(c1ccncc1)N(C(=O)c1sc(C)nc1C)c1cccc(C)c1 (centres undefined),i,i,+,i
O=C(c1ccccn1)N1N=C2/C(=C/c3ccccc3)CCCC2C1c1ccccc1 (centres undefined),i,i,400,i
O=C(Nc1ccc(O)cc1)c1cc2n(n1)C(C(F)(F)F)CC(c1ccco1)N2 (centres undefined),99,i,i,i
OCC[C@@H]1C[C@H](O)[C@@H](O)[C@]2(CCc3ccccc3O2)O1,i,i,i,i
C=CCN1C=CC(=CC=C(C#N)C#N)C=C1,98.6,i,i,i
CN(C(=O)c1ccnn1C)C1CCCN(Cc2ccccc2F)C1 (centres undefined),i,i,i,i
SMILES,ALR inh,PfM18AAP inh,SUMO Mot1 rescue,HIF act
C[C@@H]1O[C@@H](OC[C@@H]2O[C@H](Oc3c(-c4ccc(O)cc4)oc4cc(O)cc(O)c4c3=O)[C@@H](O)[C@H](O)[C@H]2O)[C@H](O)[C@H](O)[C@H]1O,80.4,nt,i,nt
COC(=O)C1C(c2ccccc2)C(C(=O)O)C1c1ccccc1 (centres undefined),i,i,i,i
CN(C)c1ccc(NC(=O)CCCCCn2nnc3ccccc3c2=O)cc1,99,i,i,i
Cc1ccc2nc(N/N=C/c3ccccc3C#N)nc(-c3ccccc3)c2c1,i,i,i,i
Cc1ccc2nc(SCC(=O)NCc3ccco3)c(C)cc2c1,98,i,i,i
CCN(CC(=O)Nc1ccccc1C(F)(F)F)C(=O)CN1C(=O)NC(C)(c2ccccc2)C1=O (centres undefined),i,nt,i,i
CN(C)c1ccc(CNS(=O)(=O)c2ccc3c(c2)C(C)(C)C(=O)N3C)cc1,i,i,i,i
Nc1nc(-c2ccc(F)cc2)cs1,i,i,i,i
CCN(C(=O)COC(=O)c1cc([N+](=O)[O-])ccc1N1CCOCC1)C1CCS(=O)(=O)C1 (centres undefined),i,nt,i,i
C/C(=N\Nc1cccc([N+](=O)[O-])c1)c1cc2ccccc2o1,i,i,i,i
COc1cnc(-c2ccccn2)nc1Oc1ccccc1Cl,97.8,i,i,i
O=[N+]([O-])c1cccc(S(=O)(=O)NC2CC3CCC2C3)c1 (centres undefined),i,i,i,i
O=C(CCCn1c(=S)[nH]c2ccccc2c1=O)NC1CCCCC1,79,i,i,i
C/C(=N\Nc1ccccc1)c1cc2ccccc2oc1=O,93,i,i,i
CCc1ccc(N(C(=O)c2snc(C(N)=O)c2N)C(C(=O)NCC2CCCO2)c2ccco2)cc1 (centres undefined),i,i,i,i
CC(=O)Oc1ccc(Nc2ccccc2)cc1,99.2,i,nt,i
CC(=O)Nc1ccc(OC(=O)c2ccc(Cl)cc2)cc1,i,i,i,i
Cc1nc(COc2ccc(C(=O)NCc3ccccc3CN3CCCCC3)cc2)cs1,i,nt,i,nt
Cc1[nH]n(-c2cccc(Cl)c2)c(=O)c1-c1ccccc1,84,i,i,i
